From PubChem BioAssay AID2125 (NMMLSC, 2009) come the findings set out here.

Unmarked numbers belong to inactive results.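 How the source made its calls: active means combined score above 50, rising as EC50 falls below 10 µM and growth at top dose drops; inactive means the rest.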 Peptide text beside a SMILES is read from it. * marks the point of attachment. Cbz = O=C(OCc1ccccc1)*

In the assay the test system is YE4008. The assay is described as follows: growth inhibition of S. cerevisiae strain panel, profiling panel, 26S proteasome disassembly project, secondary panel, OD600 (AID 2125). To be noted: growth OD600, 6-8 h, at 100 µM, stronger effect = lower value.

Consider `CC(C)C[C@@H](C=O)NC(=O)[C@H](CC(C)C)NC(=O)[C@H](CC(C)C)NC(=O)OCc1ccccc1` (Cbz-Leu-Leu-Leu-aldehyde), for which the percent response (growth) is 88.2%. With `CC(=O)N1C(=O)C(=C2C=C(C)OC(C)=C2)c2ccccc21` the figure was 56.6%.
